# According to article PMC7862700, “An all-to-all approach to the identification of sequence-specific readers for epigenetic DNA modifications on cytosine”:
# Key:
# Assay in all cases: DAPPL (digital affinity profiling via proximity ligation, sequencing); 10 mM Tris-HCl pH 7.5, 50 mM NaCl, 1 mM DTT, 4% glycerol, room temperature, 30 min; GST-TFs on glutathione beads, 16-mer random dsDNA library, 0.1% formaldehyde crosslink after washing; high values mean tight binding
# [1] = target: T1, FLI1 (Homo sapiens, UniProt Q01543 1-452); conditions: protein: recombinant; tags: N-terminal GST; dsDNA, one strand shown
# T1 sequence: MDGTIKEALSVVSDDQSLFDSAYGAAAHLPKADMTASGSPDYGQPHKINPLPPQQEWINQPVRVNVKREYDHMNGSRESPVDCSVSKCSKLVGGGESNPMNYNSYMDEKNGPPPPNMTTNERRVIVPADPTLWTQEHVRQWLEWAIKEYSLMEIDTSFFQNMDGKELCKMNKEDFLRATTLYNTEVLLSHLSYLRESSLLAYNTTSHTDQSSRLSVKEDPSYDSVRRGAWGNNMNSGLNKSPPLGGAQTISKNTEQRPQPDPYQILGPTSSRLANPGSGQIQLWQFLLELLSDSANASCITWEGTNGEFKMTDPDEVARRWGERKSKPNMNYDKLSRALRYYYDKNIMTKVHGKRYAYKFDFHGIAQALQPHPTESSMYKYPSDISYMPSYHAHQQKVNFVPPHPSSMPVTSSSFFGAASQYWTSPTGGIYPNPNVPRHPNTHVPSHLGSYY
# Outline: (§1)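 GST fusions of human transcription factors were expressed in yeast and captured with glutathione beads. Once given DNA barcodes and pooled alongside a tag-only sample, they were incubated for 30 min at room temperature with 200 nmole of a random double-stranded 16-mer DNA library in Tris/NaCl/DTT/glycerol buffer, then washed, crosslinked (0.1% formaldehyde), proximity-ligated, PCR-amplified and sequenced on an Illumina NextSeq500. The binding signal of each hexamer is its read frequency for a factor divided by its frequency for the tag-only sample.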
# [2] = target: T2, ELK1 (Homo sapiens, UniProt P19419 1-428); conditions: protein: recombinant; tags: N-terminal GST; dsDNA, one strand shown
# T2 sequence: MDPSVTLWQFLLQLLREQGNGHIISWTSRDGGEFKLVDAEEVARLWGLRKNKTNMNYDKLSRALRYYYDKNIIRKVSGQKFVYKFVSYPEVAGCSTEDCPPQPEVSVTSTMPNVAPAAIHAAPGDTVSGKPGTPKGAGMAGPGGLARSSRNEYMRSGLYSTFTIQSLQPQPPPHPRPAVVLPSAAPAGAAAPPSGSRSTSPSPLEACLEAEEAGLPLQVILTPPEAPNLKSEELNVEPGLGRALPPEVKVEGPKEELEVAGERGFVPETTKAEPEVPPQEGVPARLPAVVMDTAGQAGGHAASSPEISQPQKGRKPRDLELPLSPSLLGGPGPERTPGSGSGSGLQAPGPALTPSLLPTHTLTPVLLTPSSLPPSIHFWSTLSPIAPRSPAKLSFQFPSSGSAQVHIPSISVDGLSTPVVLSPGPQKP
# Outline: as §1
# [3] = target: T3, GABPA (Homo sapiens, UniProt Q06546 1-454); conditions: protein: recombinant; tags: N-terminal GST; dsDNA, one strand shown
# T3 sequence: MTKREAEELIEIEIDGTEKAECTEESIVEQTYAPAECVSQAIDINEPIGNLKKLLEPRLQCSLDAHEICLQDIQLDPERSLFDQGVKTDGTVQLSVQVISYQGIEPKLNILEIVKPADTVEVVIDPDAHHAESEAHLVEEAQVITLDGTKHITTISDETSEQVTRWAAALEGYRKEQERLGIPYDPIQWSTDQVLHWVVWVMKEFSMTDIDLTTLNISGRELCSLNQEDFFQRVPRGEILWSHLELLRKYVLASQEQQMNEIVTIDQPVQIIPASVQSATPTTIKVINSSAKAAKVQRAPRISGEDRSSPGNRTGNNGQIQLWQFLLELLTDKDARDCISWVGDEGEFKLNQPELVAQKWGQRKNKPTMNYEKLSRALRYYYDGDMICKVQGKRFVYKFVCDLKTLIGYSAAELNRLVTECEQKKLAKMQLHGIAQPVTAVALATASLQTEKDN
# Outline: as §1
# [4] = target: T4, ERG (Homo sapiens, UniProt P11308 1-479); conditions: protein: recombinant; tags: N-terminal GST; dsDNA, one strand shown
# T4 sequence: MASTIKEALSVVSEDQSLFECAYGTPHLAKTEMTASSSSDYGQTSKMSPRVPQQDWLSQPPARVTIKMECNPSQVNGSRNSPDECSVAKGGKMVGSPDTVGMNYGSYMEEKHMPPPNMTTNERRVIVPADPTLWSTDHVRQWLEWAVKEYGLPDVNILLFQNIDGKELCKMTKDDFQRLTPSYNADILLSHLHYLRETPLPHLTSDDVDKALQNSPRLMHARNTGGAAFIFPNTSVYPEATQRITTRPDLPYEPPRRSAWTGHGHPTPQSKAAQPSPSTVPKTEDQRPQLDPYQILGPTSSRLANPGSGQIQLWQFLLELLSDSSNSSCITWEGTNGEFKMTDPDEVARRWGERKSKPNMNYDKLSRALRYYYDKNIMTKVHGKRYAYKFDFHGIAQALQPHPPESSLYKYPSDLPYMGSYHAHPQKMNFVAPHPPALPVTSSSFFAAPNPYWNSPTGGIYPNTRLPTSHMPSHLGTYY
# Outline: as §1
# [5] = target: ELF1 (Homo sapiens, UniProt P32519 1-619); conditions: protein: recombinant; tags: N-terminal GST; dsDNA, one strand shown
# Outline: as §1
# [6] = target: T5, EHF (Homo sapiens, UniProt Q9NZC4 1-300); conditions: protein: recombinant; tags: N-terminal GST; dsDNA, one strand shown
# T5 sequence: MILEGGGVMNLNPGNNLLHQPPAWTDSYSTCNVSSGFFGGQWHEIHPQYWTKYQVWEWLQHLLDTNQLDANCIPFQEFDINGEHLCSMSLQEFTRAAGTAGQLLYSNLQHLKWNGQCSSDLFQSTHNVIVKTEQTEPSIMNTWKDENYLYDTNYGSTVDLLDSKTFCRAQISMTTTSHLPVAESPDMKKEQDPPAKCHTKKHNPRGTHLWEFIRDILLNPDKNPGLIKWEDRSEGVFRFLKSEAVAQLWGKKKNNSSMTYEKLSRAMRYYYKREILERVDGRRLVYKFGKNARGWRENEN
# Outline: as §1
# [7] = target: SPI1 (Homo sapiens, UniProt P17947 1-270); conditions: protein: recombinant; tags: N-terminal GST; dsDNA, one strand shown
# Outline: as §1
# [8] = target: SPIB (Homo sapiens, UniProt Q01892 1-262); conditions: protein: recombinant; tags: N-terminal GST; dsDNA, one strand shown
# Outline: as §1
# [9] = target: T6, ELK3 (Homo sapiens, UniProt P41970 1-407); conditions: protein: recombinant; tags: N-terminal GST; dsDNA, one strand shown
# T6 sequence: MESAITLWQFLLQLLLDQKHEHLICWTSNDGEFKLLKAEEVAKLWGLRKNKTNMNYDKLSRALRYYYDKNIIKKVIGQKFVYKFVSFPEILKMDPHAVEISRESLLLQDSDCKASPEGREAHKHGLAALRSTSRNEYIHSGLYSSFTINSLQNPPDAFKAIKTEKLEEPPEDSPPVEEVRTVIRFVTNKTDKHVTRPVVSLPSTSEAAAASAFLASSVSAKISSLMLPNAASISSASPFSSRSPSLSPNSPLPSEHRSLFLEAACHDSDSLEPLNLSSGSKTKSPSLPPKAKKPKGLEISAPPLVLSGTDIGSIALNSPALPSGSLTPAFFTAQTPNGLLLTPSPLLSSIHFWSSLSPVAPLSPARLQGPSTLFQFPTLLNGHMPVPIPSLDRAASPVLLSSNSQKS
# Outline: as §1
# [10] = target: T7, FEV (Homo sapiens, UniProt Q99581 1-238); conditions: protein: recombinant; tags: N-terminal GST; dsDNA, one strand shown
# T7 sequence: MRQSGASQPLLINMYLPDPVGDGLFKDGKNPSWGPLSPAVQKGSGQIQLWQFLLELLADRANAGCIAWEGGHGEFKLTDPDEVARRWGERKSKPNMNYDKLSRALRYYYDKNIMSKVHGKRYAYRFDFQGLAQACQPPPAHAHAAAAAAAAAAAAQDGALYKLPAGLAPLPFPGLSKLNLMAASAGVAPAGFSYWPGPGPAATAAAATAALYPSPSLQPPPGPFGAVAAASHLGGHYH
# Outline: as §1
# [11] = target: ETV5 (Homo sapiens, UniProt P41161 1-510); conditions: protein: recombinant; tags: N-terminal GST; dsDNA, one strand shown
# Outline: as §1
# [12] = target: HSF1 (Homo sapiens, UniProt Q00613 1-529); conditions: protein: recombinant; tags: N-terminal GST; chain copies: 3; dsDNA, one strand shown
# Outline: as §1
# [13] = target: T8, SPIC (Homo sapiens, UniProt Q8N5J4 1-248); conditions: protein: recombinant; tags: N-terminal GST; dsDNA, one strand shown
# T8 sequence: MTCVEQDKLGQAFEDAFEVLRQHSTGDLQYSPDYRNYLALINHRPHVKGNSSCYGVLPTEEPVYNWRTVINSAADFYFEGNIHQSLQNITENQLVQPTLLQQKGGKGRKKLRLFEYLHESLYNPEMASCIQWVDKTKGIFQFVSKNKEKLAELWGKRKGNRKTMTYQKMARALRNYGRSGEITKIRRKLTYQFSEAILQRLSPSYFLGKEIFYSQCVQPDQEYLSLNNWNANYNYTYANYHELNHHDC
# Outline: as §1
# [14] = target: ELF4 (Homo sapiens, UniProt Q99607 1-663); conditions: protein: recombinant; tags: N-terminal GST; dsDNA, one strand shown
# Outline: as §1
# [15] = target: T9, ELK4 (Homo sapiens, UniProt P28324-2 1-405); conditions: protein: recombinant; tags: N-terminal GST; dsDNA, one strand shown
# T9 sequence: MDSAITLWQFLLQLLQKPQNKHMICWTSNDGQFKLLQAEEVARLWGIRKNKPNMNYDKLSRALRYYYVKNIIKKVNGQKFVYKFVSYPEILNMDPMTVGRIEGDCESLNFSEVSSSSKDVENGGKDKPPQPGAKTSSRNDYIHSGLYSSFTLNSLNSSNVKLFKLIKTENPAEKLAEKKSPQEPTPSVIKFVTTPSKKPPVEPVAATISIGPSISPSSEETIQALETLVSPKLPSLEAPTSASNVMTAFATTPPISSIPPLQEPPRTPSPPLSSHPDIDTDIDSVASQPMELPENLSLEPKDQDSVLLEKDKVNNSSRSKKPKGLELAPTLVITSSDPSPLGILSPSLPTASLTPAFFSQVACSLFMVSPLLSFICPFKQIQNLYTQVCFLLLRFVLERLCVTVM
# Outline: as §1
# [16] = target: T10, ETV2 (Homo sapiens, UniProt O00321 1-342); conditions: protein: recombinant; tags: N-terminal GST; dsDNA, one strand shown
# T10 sequence: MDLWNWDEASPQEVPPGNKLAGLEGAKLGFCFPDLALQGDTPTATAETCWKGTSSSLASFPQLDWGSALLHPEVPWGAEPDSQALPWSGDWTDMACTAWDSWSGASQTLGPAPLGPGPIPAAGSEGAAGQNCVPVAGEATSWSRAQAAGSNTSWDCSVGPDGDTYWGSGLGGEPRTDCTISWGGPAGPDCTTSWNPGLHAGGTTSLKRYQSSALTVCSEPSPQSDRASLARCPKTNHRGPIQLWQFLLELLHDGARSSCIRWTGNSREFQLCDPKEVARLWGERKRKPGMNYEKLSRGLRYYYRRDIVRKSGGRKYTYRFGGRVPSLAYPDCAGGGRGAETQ
# Outline: as §1
# [17] = target: T11, ELF3 (Homo sapiens, UniProt P78545 1-371); conditions: protein: recombinant; tags: N-terminal GST; dsDNA, one strand shown
# T11 sequence: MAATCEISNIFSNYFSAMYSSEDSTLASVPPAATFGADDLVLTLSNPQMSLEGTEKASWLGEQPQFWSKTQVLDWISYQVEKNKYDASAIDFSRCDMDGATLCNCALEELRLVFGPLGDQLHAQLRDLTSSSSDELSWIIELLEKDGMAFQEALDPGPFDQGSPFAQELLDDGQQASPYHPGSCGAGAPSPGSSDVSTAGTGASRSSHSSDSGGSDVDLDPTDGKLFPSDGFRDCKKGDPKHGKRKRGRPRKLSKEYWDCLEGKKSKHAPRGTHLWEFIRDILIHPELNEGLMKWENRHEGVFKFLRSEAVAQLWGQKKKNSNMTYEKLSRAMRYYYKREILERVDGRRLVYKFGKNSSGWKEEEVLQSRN
# Outline: as §1
# [18] = target: CRX (Homo sapiens, UniProt O43186 1-299); conditions: protein: recombinant; tags: N-terminal GST; dsDNA, one strand shown
# Outline: as §1
# [19] = target: ETV1 (Homo sapiens, UniProt P50549 1-477); conditions: protein: recombinant; tags: N-terminal GST; dsDNA, one strand shown
# Outline: as §1
# Chain of ELF4 (Q99607 whole entry): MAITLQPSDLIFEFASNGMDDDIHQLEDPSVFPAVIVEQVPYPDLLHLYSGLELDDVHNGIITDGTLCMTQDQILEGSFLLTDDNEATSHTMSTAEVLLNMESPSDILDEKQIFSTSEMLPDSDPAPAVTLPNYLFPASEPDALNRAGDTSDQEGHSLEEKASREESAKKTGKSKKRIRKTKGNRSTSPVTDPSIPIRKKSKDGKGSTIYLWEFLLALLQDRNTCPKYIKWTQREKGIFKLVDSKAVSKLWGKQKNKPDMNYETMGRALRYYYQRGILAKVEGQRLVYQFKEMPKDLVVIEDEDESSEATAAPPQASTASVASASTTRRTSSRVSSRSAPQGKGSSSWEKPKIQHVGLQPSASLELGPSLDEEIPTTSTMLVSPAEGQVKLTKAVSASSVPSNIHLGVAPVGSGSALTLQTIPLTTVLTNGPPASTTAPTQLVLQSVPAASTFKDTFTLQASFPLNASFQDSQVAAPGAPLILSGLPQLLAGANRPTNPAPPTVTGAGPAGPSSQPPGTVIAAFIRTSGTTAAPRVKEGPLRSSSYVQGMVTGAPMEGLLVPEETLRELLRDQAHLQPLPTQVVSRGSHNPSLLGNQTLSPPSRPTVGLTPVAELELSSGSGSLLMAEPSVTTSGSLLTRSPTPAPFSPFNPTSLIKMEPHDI
# Chain of HSF1 (Q00613 whole entry): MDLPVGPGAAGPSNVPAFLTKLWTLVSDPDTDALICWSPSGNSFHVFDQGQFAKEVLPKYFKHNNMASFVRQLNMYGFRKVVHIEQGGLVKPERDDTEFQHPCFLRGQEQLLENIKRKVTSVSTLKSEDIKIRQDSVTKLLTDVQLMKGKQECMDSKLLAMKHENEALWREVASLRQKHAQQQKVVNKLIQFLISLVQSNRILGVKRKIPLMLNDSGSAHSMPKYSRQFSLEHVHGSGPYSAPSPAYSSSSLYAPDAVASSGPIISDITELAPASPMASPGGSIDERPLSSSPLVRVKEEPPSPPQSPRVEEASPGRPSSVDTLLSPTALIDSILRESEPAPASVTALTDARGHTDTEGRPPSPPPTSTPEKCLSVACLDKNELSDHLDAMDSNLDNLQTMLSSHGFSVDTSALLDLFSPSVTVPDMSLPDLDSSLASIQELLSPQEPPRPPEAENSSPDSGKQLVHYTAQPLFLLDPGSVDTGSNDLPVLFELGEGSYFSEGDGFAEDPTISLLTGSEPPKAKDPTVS
# Chain of ETV1 (P50549 whole entry): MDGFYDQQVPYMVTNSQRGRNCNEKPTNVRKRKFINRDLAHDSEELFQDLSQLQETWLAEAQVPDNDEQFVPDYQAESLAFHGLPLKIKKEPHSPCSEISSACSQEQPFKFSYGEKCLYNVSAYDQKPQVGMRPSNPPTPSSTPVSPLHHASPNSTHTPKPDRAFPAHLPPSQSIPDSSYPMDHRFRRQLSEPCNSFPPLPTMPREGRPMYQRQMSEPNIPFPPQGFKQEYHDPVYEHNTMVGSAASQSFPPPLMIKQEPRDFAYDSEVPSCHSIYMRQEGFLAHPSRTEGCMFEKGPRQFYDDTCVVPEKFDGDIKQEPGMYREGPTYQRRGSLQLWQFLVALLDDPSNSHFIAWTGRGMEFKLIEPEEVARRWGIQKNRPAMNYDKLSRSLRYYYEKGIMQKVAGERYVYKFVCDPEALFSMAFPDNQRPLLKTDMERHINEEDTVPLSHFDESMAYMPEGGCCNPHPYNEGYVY
# Chain of CRX (O43186 whole entry): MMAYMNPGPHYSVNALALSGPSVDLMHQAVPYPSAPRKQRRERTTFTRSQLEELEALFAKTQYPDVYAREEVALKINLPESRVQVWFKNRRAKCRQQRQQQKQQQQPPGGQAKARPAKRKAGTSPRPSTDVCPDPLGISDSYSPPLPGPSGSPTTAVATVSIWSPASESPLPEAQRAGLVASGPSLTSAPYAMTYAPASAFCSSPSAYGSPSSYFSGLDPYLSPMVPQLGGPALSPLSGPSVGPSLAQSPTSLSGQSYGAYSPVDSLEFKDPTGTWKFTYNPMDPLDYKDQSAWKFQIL
# Chain of ELF1 (P32519 whole entry): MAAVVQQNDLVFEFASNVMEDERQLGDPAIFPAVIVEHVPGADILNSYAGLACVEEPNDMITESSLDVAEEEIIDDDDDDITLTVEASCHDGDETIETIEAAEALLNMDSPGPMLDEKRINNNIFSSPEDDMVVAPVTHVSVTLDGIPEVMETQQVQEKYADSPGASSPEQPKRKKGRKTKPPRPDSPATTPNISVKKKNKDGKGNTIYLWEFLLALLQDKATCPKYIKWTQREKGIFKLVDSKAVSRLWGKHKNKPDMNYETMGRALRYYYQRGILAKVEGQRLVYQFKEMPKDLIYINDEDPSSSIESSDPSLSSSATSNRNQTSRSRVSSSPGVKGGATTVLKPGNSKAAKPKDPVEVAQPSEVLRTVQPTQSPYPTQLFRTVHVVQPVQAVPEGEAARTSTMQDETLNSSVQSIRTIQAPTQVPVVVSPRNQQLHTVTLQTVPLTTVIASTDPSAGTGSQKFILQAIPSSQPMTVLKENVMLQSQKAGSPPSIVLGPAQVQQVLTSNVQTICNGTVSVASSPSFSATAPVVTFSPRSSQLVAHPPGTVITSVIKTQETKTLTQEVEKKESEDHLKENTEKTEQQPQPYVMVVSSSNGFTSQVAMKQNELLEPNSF
# Chain of ETV5 (P41161 whole entry): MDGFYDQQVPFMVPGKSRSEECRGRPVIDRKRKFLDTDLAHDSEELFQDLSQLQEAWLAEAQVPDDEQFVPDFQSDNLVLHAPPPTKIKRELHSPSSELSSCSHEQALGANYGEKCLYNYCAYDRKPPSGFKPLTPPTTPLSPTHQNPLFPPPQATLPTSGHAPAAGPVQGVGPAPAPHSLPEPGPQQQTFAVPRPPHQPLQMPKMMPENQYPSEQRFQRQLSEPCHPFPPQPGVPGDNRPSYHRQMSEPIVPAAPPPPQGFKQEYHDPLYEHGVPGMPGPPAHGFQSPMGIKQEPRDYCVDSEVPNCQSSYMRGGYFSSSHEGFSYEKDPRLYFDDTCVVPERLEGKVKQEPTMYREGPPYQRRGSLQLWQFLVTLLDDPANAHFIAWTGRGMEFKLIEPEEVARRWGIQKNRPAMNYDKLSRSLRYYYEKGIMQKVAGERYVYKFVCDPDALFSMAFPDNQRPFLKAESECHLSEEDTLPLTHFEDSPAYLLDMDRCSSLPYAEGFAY
# Chain of SPIB (Q01892 whole entry): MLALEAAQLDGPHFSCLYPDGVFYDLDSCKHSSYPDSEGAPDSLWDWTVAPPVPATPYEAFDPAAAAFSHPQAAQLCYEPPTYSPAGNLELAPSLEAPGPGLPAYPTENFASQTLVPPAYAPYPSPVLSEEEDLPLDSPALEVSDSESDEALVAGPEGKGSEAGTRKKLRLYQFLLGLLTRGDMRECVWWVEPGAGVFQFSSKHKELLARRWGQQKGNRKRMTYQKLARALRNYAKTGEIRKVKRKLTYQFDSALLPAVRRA
sequence,measurement,setting,value
TTGCGG,binding signal,[1],"1.37 fold enrichment (6-mer frequency, TF over GST control)"
same,binding signal,[2],"1.14 fold enrichment (6-mer frequency, TF over GST control)"
same,binding signal,[3],"1.21 fold enrichment (6-mer frequency, TF over GST control)"
same,binding signal,[4],"1.28 fold enrichment (6-mer frequency, TF over GST control)"
same,binding signal,[5],"1.38 fold enrichment (6-mer frequency, TF over GST control)"
same,binding signal,[6],"1.3 fold enrichment (6-mer frequency, TF over GST control)"
same,binding signal,[7],"1.61 fold enrichment (6-mer frequency, TF over GST control)"
same,binding signal,[8],"1.2 fold enrichment (6-mer frequency, TF over GST control)"
same,binding signal,[9],"1.26 fold enrichment (6-mer frequency, TF over GST control)"
same,binding signal,[10],"1.19 fold enrichment (6-mer frequency, TF over GST control)"
same,binding signal,[11],"1.36 fold enrichment (6-mer frequency, TF over GST control)"
same,binding signal,[12],"1.04 fold enrichment (6-mer frequency, TF over GST control)"
same,binding signal,[13],"1.47 fold enrichment (6-mer frequency, TF over GST control)"
same,binding signal,[14],"1.3 fold enrichment (6-mer frequency, TF over GST control)"
same,binding signal,[15],"1.2 fold enrichment (6-mer frequency, TF over GST control)"
same,binding signal,[16],"1.31 fold enrichment (6-mer frequency, TF over GST control)"
same,binding signal,[17],"1.42 fold enrichment (6-mer frequency, TF over GST control)"
same,binding signal,[18],"1.05 fold enrichment (6-mer frequency, TF over GST control)"
same,binding signal,[19],"1.27 fold enrichment (6-mer frequency, TF over GST control)"
